Measured values: PubChem BioAssay (NCI)
This is part of a sample that, as a whole, favours compounds with a hit. Of some 79,000 tested, about 15% had one in any assay. The source made the active and inactive calls. Cut-off read from the data, not from the text of the source: active = growth inhibition above about 70%; inactive = the rest. Where a SMILES comes first, the peptide text is derived from it. [ ]: non-standard residue; d: D form. The star is where a group is joined. Cbz = O=C(OCc1ccccc1)*; Nva = CCC[CH](N)C(=O)O

Tests used:
[1] = NCI Yeast Anticancer Drug Screen. Data for the rad50 strain (AID 155);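 note: 0% = growth of vehicle-only cultures of the same strain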; conditions: S. cerevisiae rad50 strain growth inhibition; at 50.0 µM; hits give high values
Method in brief: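 Growth of the mutant yeast was measured after compound exposure and referenced to vehicle-treated cultures.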

[2] = NCI Yeast Anticancer Drug Screen. Data for the mec2-1 strain (AID 157); conditions: S. cerevisiae mec2-1 strain, at 50.0 µM, hits give high values
Method in brief: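 Using mec2-1 yeast: add compound, measure growth, express inhibition versus vehicle-treated cultures.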

[3] = NCI Yeast Anticancer Drug Screen. Data for the sgs1 mgt1 strain (AID 161);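 note: 0% = growth of cultures given vehicle only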; conditions: S. cerevisiae sgs1 mgt1 strain, at 50.0 µM, hits give high values
Method in brief: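 Growth of a repair-deficient yeast mutant was monitored after compound treatment and expressed as inhibition relative to vehicle-treated cultures.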

[4] = NCI Yeast Anticancer Drug Screen. Data for the cln2 rad14 strain (AID 165);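 note: 0% = growth equal to vehicle treated cultures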; conditions: S. cerevisiae cln2 rad14 strain, at 50.0 µM, hits give high values
Method in brief: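 Yeast strain cln2 rad14, bearing defects in cell cycle control and DNA repair, serves as the test system; values reflect growth inhibition compared with vehicle.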

[5] = NCI Yeast Anticancer Drug Screen. Data for the bub3 strain (AID 167); conditions: S. cerevisiae bub3 mutant strain, at 50.0 µM, hits give high values
Method in brief: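 Whole-cell yeast assay. The mutant strain was incubated with compounds, and growth inhibition was determined by comparison with vehicle-treated cells.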

[6] = NCI Yeast Anticancer Drug Screen. Data for the mlh1 rad18 strain (AID 175); conditions: S. cerevisiae mlh1 rad18 strain growth inhibition; at 50.0 µM; hits give high values
Method in brief: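 Steps: expose repair-defective yeast to compound; measure growth; express inhibition against vehicle-treated controls.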

Measured: growth inhibition

CC(C)c1ccc(NC(=S)NCCO)cc1
inactive: [1] -7.95% | [2] -4% | [3] -21.7% | [4] -9.65% | [5] -4.1% | [6] -10.9%

Cc1c(C#N)c2n(c1C)CCN2
inactive: [1] -14.3% | [2] -14.1% | [3] -9.2% | [4] -36% | [5] -5.65% | [6] -4.45%

Oc1ccccc1CNc1ncc(Cl)cc1Cl
inactive: [1] 24.9% | [2] 16% | [3] 26.8% | [4] -5.15% | [5] 39.1% | [6] 19.4%

Cn1c2c(F)cccc2c(=O)c2c(O)cc3c(c21)C=CC(C)(C)O3
inactive: [1] -24.6% | [2] -22.2% | [3] -27.4% | [4] -17.9% | [5] -18.6% | [6] -19.7%

CCOC(=O)NC(Nc1ccc(F)cc1F)(C(F)(F)F)C(F)(F)F
inactive: [1] 12.8% | [2] -23.4% | [3] -15.7% | [4] 10.2% | [5] -14.8% | [6] 1.4%

CC1/C(=N/O)CC(c2ccccc2)N(N=O)C1c1ccccc1 (stereo unspecified)
inactive: [1] 62.8% | [2] 46.2% | [3] 57.5% | [4] 18.8% | [5] 13.6% | [6] 46%

c1ccc(CC(c2cccc3ccccc23)N2CCOCC2)cc1 (stereo unspecified)
inactive: [1] 22.2% | [2] 23.9% | [3] 39.7% | [4] -7.55% | [5] 30% | [6] 23.2%

CCOC(=O)/C(C#N)=C/Nc1c(C)n(C)n(-c2ccccc2)c1=O
inactive: [1] 0.95% | [2] 10.3% | [3] 6.75% | [4] 16.4% | [5] -0.85% | [6] 13.6%

Nc1nc(-c2ccccc2)c(Cl)c(-c2cc(Cl)ccc2O)n1
inactive: [1] -1.45% | [2] -1.3% | [3] -10.4% | [4] 25.3% | [5] 4.25% | [6] 2.7%

CC[n+]1cc([N+](=O)[O-])ccc1Cl
inactive: [1] 17.5% | [2] 14.5% | [3] 13.6% | [4] 15.9% | [5] 12.4% | [6] 20.2%

N#C/C(=C/c1cccc([N+](=O)[O-])c1)C(=O)O
inactive: [1] 38% | [2] 10.6% | [3] 22.6% | [4] 12.9% | [5] 15.8% | [6] 38%

COC1N(C2C=CC(CO)O2)C(=O)NC(=O)C1(C)Br (stereo unspecified)
inactive: [1] -4.8% | [2] -18.1% | [3] 2.8% | [4] 2.75% | [5] -17.8% | [6] 15.8%

COC1=C(NCC(C)C)C(=O)C(OC)=C(NCC(C)C)C1=O
inactive: [1] -3.05% | [2] 8.75% | [3] 1.7% | [4] -57.7% | [5] 3.25% | [6] -12.1%

C/C(=C\C(=O)c1ccccc1)c1ccccc1
inactive: [1] 17.3% | [2] -5.8% | [3] -20.9% | [4] -16.6% | [5] 12.2% | [6] 57%

Nc1nc(-c2cccc(S(=O)(=O)O)c2)c([N+](=O)[O-])c(=O)[nH]1
inactive: [1] -10% | [2] -8.05% | [3] -15.7% | [4] 10.2% | [5] -24.6% | [6] 17.6%

CCOC(=O)C[C@](C)(O)C1CCCN1 (stereo partly specified)
inactive: [1] 26.5% | [2] 11.8% | [3] 5.95% | [4] 5.3% | [5] -3% | [6] 8.75%

Cn1c(=O)c2ccccc2c2cc([N+](=O)[O-])ccc21
inactive: [1] -11.8% | [2] -5.05% | [3] -18.5% | [4] 1.1% | [5] 12.7% | [6] -4.2%

C=C(S(=O)(=O)c1ccccc1)S(=O)(=O)c1ccccc1 (tested in a mixture with another compound)
active: [1] 92.8% | [2] 97.3% | [3] 96.4% | [4] 98% | [5] 97.8% | [6] 94.9%

CC1(C)OC2C(CNS(C)(=O)=O)OC(n3cnc4c(N)ncnc43)C2O1 (stereo unspecified)
inactive: [1] -3.05% | [2] -4.55% | [3] -12.1% | [4] -4.75% | [5] 7.45% | [6] -13.2%

COc1ccc(CSC(=S)Nc2ccc(C)c(Cl)c2)cc1
inactive: [1] 26% | [2] 18.2% | [3] 18.6% | [4] 10.1% | [5] -3.35% | [6] 17.2%

CCCC(NC(=O)OCc1ccccc1)C(=O)NC(Cc1ccccc1)C(N)=O (stereo unspecified) (Cbz-[Nva]-Phe-NH2; configuration not given here)
inactive: [1] -6% | [2] -0.9% | [3] -3.45% | [4] -34.2% | [5] -5.5% | [6] 0.45%

COC(=O)c1cc(=O)n(C)c2ccc(OC)cc12
inactive: [1] 21.1% | [2] 10.8% | [3] -5.3% | [4] 9.75% | [5] 13.6% | [6] 20.7%

O=C1c2ccccc2C(=O)c2c1ccc1c2[nH]c2ccccc21
inactive: [1] 2.15% | [2] -4.8% | [3] 3.75% | [4] -67.2% | [5] 0.8% | [6] -4.85%

CN(C)S(=O)(=O)c1ccc(NC(=O)OC2CCCC2)cc1
inactive: [1] 12.9% | [2] 3.7% | [3] 6.8% | [4] 33.2% | [5] 24.6% | [6] 0.35%

O=[N+]([O-])c1ccc(OP(=O)(O)O)cc1
inactive: [1] -5.9% | [2] 13.3% | [3] -9.85% | [4] 20.2% | [5] 8.95% | [6] -10.2%

O=C1N(Cc2ccccc2)CC2CCc3c(ccc4ccccc34)N12 (stereo unspecified)
inactive: [1] 11% | [2] -12.9% | [3] -1.3% | [4] -3.85% | [5] 4.85% | [6] 4.75%

COC(C(=O)[O][Ge]([CH3])([CH3])[CH3])c1ccccc1 (stereo unspecified)
inactive: [1] 13.8% | [2] -17.8% | [3] -6.85% | [4] 31.4% | [5] -2.15% | [6] -9.25%

Clc1ccccc1C(CI)c1ccccc1Cl
inactive: [1] 25.6% | [2] 9.75% | [3] 15.2% | [4] 13.4% | [5] -1.2% | [6] 10.1%

CC(=O)OC1CCC(C(C)C)CC1 (stereo unspecified)
inactive: [1] 4.35% | [2] -2.95% | [3] -0.25% | [4] -28.2% | [5] 1.15% | [6] -13.1%

CC(=O)Nc1ccc(OCc2ccccc2)cc1[N+](=O)[O-]
inactive: [1] 20.5% | [2] -11.9% | [3] 9.75% | [4] 10.2% | [5] 6.85% | [6] 28.2%

COC(=O)C1(Cc2ccccc2)Cc2ccccc2C1=O (stereo unspecified)
inactive: [1] -3.1% | [2] 3% | [3] 37.7% | [4] 33.9% | [5] 39.2% | [6] -3%

Cc1ccc(S(=O)(=O)N/N=C2/CCCOC2)cc1
inactive: [1] 16.1% | [2] 4.15% | [3] 59.6% | [4] 32.5% | [5] 24.2% | [6] 38%

Cc1cc(=O)c2cc3ccc4cccc5ccc(c2[nH]1)c3c45
inactive: [1] -12.6% | [2] -8.35% | [3] -10.1% | [4] -24.3% | [5] -6.85% | [6] -5.85%

CC(=O)Nc1ccc(/C=c2\sc3nnc(CCC(=O)Nc4ccccc4Cl)n3c2=O)cc1
inactive: [1] -16.4% | [2] -17.7% | [3] -20.1% | [4] 7.6% | [5] 7.1% | [6] -9.55%

CC(C)=CCC[C@@H](C)C1[C@@H](OC2OC(CO)C(O)C(O)C2O)CC2(C)[C@@H]3CC(=O)C4C(C)(C)[C@@H](OC5OC(CO)C(O)C(O)C5O)CC[C@@]45C[C@@]35CC[C@]12C (stereo partly specified)
inactive: [1] -17.4% | [2] -40% | [3] -27.1% | [4] -3.15% | [5] -20.8% | [6] -25.4%

Nc1ccc(/C=C/C(=O)O)cc1
inactive: [1] -9.1% | [2] -6% | [3] 11.6% | [4] 10.8% | [5] 2.55% | [6] 9.95%

CCCCN(CCCC)CC(O)c1cc(-c2ccccc2)nc2c(O)cccc12 (stereo unspecified)
inactive: [1] -28.6% | [2] 22.4% | [3] -18.2% | [4] -14.4% | [5] 3.6% | [6] -12.2%

O=C(O)c1ccc(N=Nc2ccccc2)cc1
inactive: [1] -4.4% | [2] 14.9% | [3] 20.9% | [4] 0.3% | [5] -5.1% | [6] 2.75%

C=C1CC(C)(C)CN(Cc2ccc([N+](=O)[O-])cc2)C(C(=O)OC)=C1C(=O)OC
inactive: [1] 20.4% | [2] -2.55% | [3] 24.4% | [4] 16.8% | [5] -13.8% | [6] 13.2%

CC(C)(C)OC(=O)NCS(=O)(=O)N(Cc1ccccc1)Cc1ccccc1
active: [1] 91.8% | [2] 89% | [4] 82.6% | [5] 79.4% | [6] 89.7%
inactive: [3] 51.7%

Oc1ccccc1C=NCCN(CCN=Cc1ccccc1O)c1ccccc1
inactive: [1] 21.1% | [2] 7.1% | [3] 26.1% | [4] 12.8% | [5] 8.9% | [6] 32.5%
